In paper PMC7862700, “An all-to-all approach to the identification of sequence-specific readers for epigenetic DNA modifications on cytosine”:

Each sequence was assayed against T1, ERG (Homo sapiens, UniProt P11308 1-479) (assay: DAPPL (digital affinity profiling via proximity ligation, sequencing); 10 mM Tris-HCl pH 7.5, 50 mM NaCl, 1 mM DTT, 4% glycerol, room temperature, 30 min; GST-TFs on glutathione beads, 16-mer random dsDNA library, 0.1% formaldehyde crosslink after washing; high values mean tight binding). Conditions: protein: recombinant; tags: N-terminal GST; dsDNA, one strand shown.
T1 sequence: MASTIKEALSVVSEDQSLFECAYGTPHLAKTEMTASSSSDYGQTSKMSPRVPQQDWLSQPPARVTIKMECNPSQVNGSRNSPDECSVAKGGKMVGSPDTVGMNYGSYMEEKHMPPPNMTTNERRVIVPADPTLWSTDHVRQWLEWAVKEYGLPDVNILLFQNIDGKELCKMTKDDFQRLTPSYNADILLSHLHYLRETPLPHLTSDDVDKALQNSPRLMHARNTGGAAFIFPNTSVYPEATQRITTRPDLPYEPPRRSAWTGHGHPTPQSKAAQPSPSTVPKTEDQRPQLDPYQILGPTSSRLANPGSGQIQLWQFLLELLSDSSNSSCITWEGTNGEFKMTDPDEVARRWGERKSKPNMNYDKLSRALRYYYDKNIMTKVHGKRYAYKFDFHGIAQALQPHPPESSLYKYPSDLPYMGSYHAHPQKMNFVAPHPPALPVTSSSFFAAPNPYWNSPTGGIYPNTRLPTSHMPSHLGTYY
Summary of the method: (§1)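 Pools of DNA-barcoded human transcription factors, expressed in yeast as GST fusions on glutathione beads and combined with a tag-only sample, were incubated with 200 nmole of a 16-mer random double-stranded DNA library. Incubation took 30 min at room temperature in Tris/NaCl/DTT/glycerol buffer and was followed by washing, 0.1% formaldehyde crosslinking, proximity ligation (BsaI/T4 ligase, 1 h, 37 °C), PCR amplification and sequencing on an Illumina NextSeq500. Binding signal is the ratio of a hexamer's read frequency for a factor to its frequency for the tag-only sample.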

Sequence	binding signal
CTTGCC	1.24 fold enrichment (6-mer frequency, TF over GST control)
TATCAT	1.13 fold enrichment (6-mer frequency, TF over GST control)
ATTTCA	1.25 fold enrichment (6-mer frequency, TF over GST control)
TCTCGA	1.38 fold enrichment (6-mer frequency, TF over GST control)
TACGCT	1.34 fold enrichment (6-mer frequency, TF over GST control)
CTGCTG	1.11 fold enrichment (6-mer frequency, TF over GST control)
GCCTCG	1.45 fold enrichment (6-mer frequency, TF over GST control)
TATTGA	1.13 fold enrichment (6-mer frequency, TF over GST control)
TTGATA	1.17 fold enrichment (6-mer frequency, TF over GST control)
TGGATG	1.32 fold enrichment (6-mer frequency, TF over GST control)

The sequences below were run against ELF1 (Homo sapiens, UniProt P32519 1-619) in the same assay as above. Conditions: protein: recombinant; tags: N-terminal GST; dsDNA, one strand shown.
Summary of the method: as §1

Sequence of ELF1 (P32519 whole entry): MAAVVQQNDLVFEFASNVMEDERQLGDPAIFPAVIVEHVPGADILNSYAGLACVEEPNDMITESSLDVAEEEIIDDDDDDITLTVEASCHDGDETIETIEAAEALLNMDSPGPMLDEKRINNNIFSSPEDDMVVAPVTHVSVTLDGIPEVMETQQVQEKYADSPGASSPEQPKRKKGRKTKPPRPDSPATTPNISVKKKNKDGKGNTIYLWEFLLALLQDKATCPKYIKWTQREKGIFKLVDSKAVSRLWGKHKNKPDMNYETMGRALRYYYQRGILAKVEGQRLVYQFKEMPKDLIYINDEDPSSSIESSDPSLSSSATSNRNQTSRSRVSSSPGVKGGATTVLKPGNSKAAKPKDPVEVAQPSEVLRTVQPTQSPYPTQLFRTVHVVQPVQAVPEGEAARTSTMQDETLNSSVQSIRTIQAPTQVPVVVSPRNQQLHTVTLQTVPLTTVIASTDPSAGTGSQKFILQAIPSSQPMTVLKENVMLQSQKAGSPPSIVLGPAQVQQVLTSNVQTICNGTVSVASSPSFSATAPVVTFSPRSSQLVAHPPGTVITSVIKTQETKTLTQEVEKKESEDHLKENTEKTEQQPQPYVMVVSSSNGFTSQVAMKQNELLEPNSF

Sequence	binding signal
ATATAC	1.14 fold enrichment (6-mer frequency, TF over GST control)
CTTTCC	1.89 fold enrichment (6-mer frequency, TF over GST control)
ACGTCT	1.17 fold enrichment (6-mer frequency, TF over GST control)
TCTACT	1.35 fold enrichment (6-mer frequency, TF over GST control)
TTGGTT	1.39 fold enrichment (6-mer frequency, TF over GST control)
GTTCTG	1.08 fold enrichment (6-mer frequency, TF over GST control)
ATGGTT	1.39 fold enrichment (6-mer frequency, TF over GST control)
TCCTTG	1.25 fold enrichment (6-mer frequency, TF over GST control)
CGACTC	1.45 fold enrichment (6-mer frequency, TF over GST control)
AAGTCC	1.23 fold enrichment (6-mer frequency, TF over GST control)
ATTTAA	1.22 fold enrichment (6-mer frequency, TF over GST control)
CCTGAC	1.46 fold enrichment (6-mer frequency, TF over GST control)
CCCGAT	1.16 fold enrichment (6-mer frequency, TF over GST control)
TAGTAT	1.29 fold enrichment (6-mer frequency, TF over GST control)
AAACCT	1.19 fold enrichment (6-mer frequency, TF over GST control)
GTCTCG	1.32 fold enrichment (6-mer frequency, TF over GST control)
ACTTCA	1.42 fold enrichment (6-mer frequency, TF over GST control)
CTCAAT	1.23 fold enrichment (6-mer frequency, TF over GST control)
CCAATA	1.25 fold enrichment (6-mer frequency, TF over GST control)
GCCTTA	1.17 fold enrichment (6-mer frequency, TF over GST control)

Sequence	binding signal
GATTCA	1.17 fold enrichment (6-mer frequency, TF over GST control)
GCTCCA	1.2 fold enrichment (6-mer frequency, TF over GST control)
TCCTTT	1.81 fold enrichment (6-mer frequency, TF over GST control)
CATTCT	1.4 fold enrichment (6-mer frequency, TF over GST control)
TTCCTG	2.22 fold enrichment (6-mer frequency, TF over GST control)
CCTCCT	1.5 fold enrichment (6-mer frequency, TF over GST control)
TATGAT	1.24 fold enrichment (6-mer frequency, TF over GST control)
CGATCT	1.3 fold enrichment (6-mer frequency, TF over GST control)
AGCTAT	1.16 fold enrichment (6-mer frequency, TF over GST control)
TTATGC	1.15 fold enrichment (6-mer frequency, TF over GST control)
CTTGCC	1.29 fold enrichment (6-mer frequency, TF over GST control)
TATCAT	1.15 fold enrichment (6-mer frequency, TF over GST control)
ATTTCA	1.21 fold enrichment (6-mer frequency, TF over GST control)
TCTCGA	1.41 fold enrichment (6-mer frequency, TF over GST control)
TACGCT	1.34 fold enrichment (6-mer frequency, TF over GST control)
CTGCTG	1.4 fold enrichment (6-mer frequency, TF over GST control)
GCCTCG	1.42 fold enrichment (6-mer frequency, TF over GST control)
TATTGA	1.18 fold enrichment (6-mer frequency, TF over GST control)
TTGATA	1.24 fold enrichment (6-mer frequency, TF over GST control)
TGGATG	1.48 fold enrichment (6-mer frequency, TF over GST control)
